Experimental data from PubChem BioAssay AID504690 (Sanford-Burnham Center for Chemical Genomics, 2011).
About 2,700 (0.77%) of roughly 350,000 compounds were called active.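 Rule for the calls: active = inhibition reaching at least a set limit at 20 µM in the primary screen (cut at about 59% in these data); inactive = the rest.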 For the sample, actives were picked, then their nearest neighbours and some compounds at random.

test system: glucose-6-phosphate dehydrogenase-6-phosphogluconolactonase (Plasmodium falciparum 3D7); assay: PfG6PD enzyme inhibitors, primary screen, biochemical, fluorescence intensity, uHTS (AID 504690); conditions: PfGluPho enzyme, NADPH resazurin-diaphorase fluorescence; at 20 µM; active compounds read high;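 note: 0% = DMSO wells with substrate and 100% = DMSO wells lacking glucose-6-phosphate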

inhibition, inactive:
COc1cccc(N2CCN(c3ccc4nnc(CCC(=O)N5CCN(C)CC5)n4n3)CC2)c1 6.62%
Cc1ccc(-c2cc(C(=O)NCc3cn(C)nc3C)c3cc(Br)ccc3n2)cc1 3.11%
Cc1ccc(-n2c(N)c(C(=O)N3CCOCC3)sc2=S)c(C)c1 -1.21%
Cc1ccc(NCc2n[nH]c(=S)n2-c2ccccc2)cc1Cl 17.7%
COc1ccc(OC)c(-n2cc3c(=O)n(C)c(=O)n(C)c3c2)c1 17.5%
CCN1CCN(CCNC(=O)c2ccc3c(c2)NC(=O)/C(=C\c2cccc(Cl)c2)S3)CC1 2.78%
O=C(NC1CCCC1)C(c1ccc(N2CCOCC2)cc1)N(C(=O)c1ccco1)c1ccccc1F (configuration not stated) 1.31%
COc1ccc(Cc2nnnn2CC(=O)O)cc1 -4.83%
O=C(C1CCN(S(=O)(=O)c2ccc(Br)s2)CC1)N1CCN(C2CCCCC2)CC1 3.65%
CN(Cc1ccco1)S(=O)(=O)c1nnc(NC(=O)c2ccccc2)s1 58.2%
COc1cccc(C(CC(=O)NCCN2CCOCC2)NS(=O)(=O)c2ccc(C)cc2)c1OC (configuration not stated) 11%
O=C(NCc1ccccc1)C1CCCN(S(=O)(=O)c2cccs2)C1 (configuration not stated) 3.61%
C=CCOc1ccc(C(=O)Nc2ccccc2C(=O)N2CCCC2)cc1 15.3%
CCC(C)C(=O)Nc1cc([N+](=O)[O-])ccc1Cl (configuration not stated) -12.1%
COc1ccc(C(=O)Nc2sc(C)c(C)c2CN2CCOCC2)cc1 3.12%
Cc1noc(C)c1C(=O)OC(C)C(=O)Nc1ccc2c(c1)OCO2 (configuration not stated) 7.92%
COc1ccc(-n2cnc3cc(NCc4ccco4)ccc32)cc1 23.7%
Cc1ccccc1OCC(=O)Nc1nnc(S(=O)(=O)N2CCCC2)s1 -10.3%
O=C1CSC(=S)N1c1ccc(O)cc1 -5.81%
CC(C)c1cc(C(N)=O)c(NC(=O)c2cccc(COc3ccc(Br)cc3)c2)s1 17.7%
O=C(CN1CCOCC1)Nc1ccccc1 -18.6%
COc1ccccc1C(=O)N1CCNC(=O)C1CC(=O)Nc1ccc(Cl)cc1 (configuration not stated) -0.83%
CCOc1[nH]n(-c2ccc(Cl)cc2)c(=O)c1C=Nc1ccc(O)cc1 -1.23%
CCCCN(C(=O)c1ccc(S(=O)(=O)N2CCOCC2)cc1)C1CCS(=O)(=O)C1 (configuration not stated) -2.48%
COc1ccc(NC(=O)CCC(=O)Nc2nnc(C3CCCCC3)s2)cc1 -7.47%
COc1ccc2[nH]c(=O)c(CNc3ccc(C)c(C)c3)cc2c1 41%
CC(C)[C@H](NC(=O)N1CCn2c1nc1ccccc12)C(=O)NCc1ccc2c(c1)OCO2 20.7%
CC(=O)Nc1nc2c(s1)C(=O)NCC(C)(C)C2 -8.85%
CN1CCN(c2nc(Nc3ccc(O)cc3)nc3ccccc23)CC1 3.52%
O=C1CCC(C(=O)OCC(=O)Nc2ccc(OC(F)F)cc2)=NN1 3.76%
CCCNc1c(N)c(=O)c1=O -14.2%
O=C1NC(=Nc2ccc(Cl)cc2)SC1Cc1cccc(Cl)c1Cl (configuration not stated) -30.1%
Cc1cc(N=Nc2ccc3ccccc3c2)ccc1O 0.29%
COC(=O)C(C(=O)Nc1cccc(Cl)c1C)C1CCCC1 (configuration not stated) 5.12%
C=CCOc1ccc(Cl)cc1CNCCCN1CCOCC1 -22.9%
Cc1csc2ncc(C(=O)N(Cc3ccccc3)c3ccccn3)c(=O)n12 -14.5%
Cc1ccc(C)c(NS(=O)(=O)c2c(C)[nH]c(C)c2C(=O)N2CCCCC2)c1 -16.2%
COc1ccc(Cl)cc1NC(=O)CN(C)C(=O)CNC(=O)C12CC3CC(CC(C3)C1)C2 -2.93%
COc1cc(S(=O)(=O)N2CCOCC2)ccc1NC(=O)COc1ccc(N(C)S(=O)(=O)c2ccc(C)cc2)cc1 3.13%
O=S1(=O)N=C(N(CCO)/N=C/c2ccccc2F)c2ccccc21 -22.8%
Cc1ccc(C(=O)OCC(=O)Nc2ccc(Cl)cn2)cc1S(=O)(=O)N1CCOCC1 -1.58%
Cc1ccc(Cc2c(-c3ccccc3)nc3ccc(Cl)cn23)cc1 37.4%
O=C(C1CCC1)N1CCN(c2ccccc2)CC1 -11.2%
CCOC(=O)C(NC(=O)CC(C)C)(Nc1sc2c(c1C(N)=O)CCCC2)C(F)(F)F (configuration not stated) -8.45%
CC(=O)c1c(C)[nH]c(=S)c(C#N)c1-c1ccc(F)cc1 36.1%
CCOC(=O)N1CCC(NC(=O)c2ccc3nc(N4CCOCC4)sc3c2)CC1 -2.75%
CN(Cc1nc(-c2cnccn2)no1)Cc1n[nH]c2c1CCCCC2 -10.5%
CCn1c(SCC(=O)Nc2sc(C)c(C)c2C#N)nnc1C1CC1 13.8%
CCOc1ccc(NC(=O)c2cc(C)nc3ccccc23)cc1 6.27%
COc1cccc(C(=O)Nc2c3c(nn2-c2cccc(C)c2C)CS(=O)(=O)C3)c1OC 8.42%
COc1ccc([N+](=O)[O-])cc1N(CC(O)Cn1nnc2ccccc21)S(=O)(=O)c1ccc(C)cc1 (configuration not stated) -4.47%
COc1ccc(-n2c(C)cc(C(=O)COC(=O)c3cc(OC)c(OC)cc3NC(=O)c3cccs3)c2C)cc1 -6.02%
Cc1ccc(S(=O)(=O)N2CCCCC2)cc1C(=O)N1CCN(CCO)CC1 -1.65%
CC(C)Cc1nnc(N)s1 -0.68%
CCCCn1c(N)c(N(CC(C)C)C(=O)c2cccc(S(=O)(=O)N3CC(C)OC(C)C3)c2)c(=O)[nH]c1=O (configuration not stated) -1.62%
Cc1cccc(C)c1NC(=O)c1ccc(CN2CCc3ccccc3C2)cc1 4.01%
COCc1cc(C)nc2sc3c(=O)n(-c4cccc5ccccc45)nnc3c12 -2.51%
O=C(O)/C=C\C(=O)Nc1ccc(OCc2ccccc2)cc1 -24.5%
CC(=O)Nc1ccc(CC#N)cc1 -8.66%
CC1(C)NC(=O)N(CC(=O)N2CCN(S(=O)(=O)c3ccccc3F)CC2)C1=O -13.8%
C=CCCC(=O)N1C[C@H]2CON(C)[C@H]2C[C@H]1c1cccc(Nc2ccccc2)c1 21.3%
CN(C)c1nccc(NCc2ccccc2)c1C#N -1.06%
COc1cc(C=NNC(=O)c2cccnc2)ccc1OC(=O)c1ccccc1F 0.22%
COc1ccc(CCC(=O)N2CCN(S(=O)(=O)c3ccc(OC)cc3)CC2)cc1 -10.5%
O=C(CSc1nnc(SCc2ccc(F)cc2)s1)Nc1ccc(C(=O)O)cc1 -15.7%
COC(=O)c1sc(N2CCN(Cc3ccccc3)CC2)nc1N -11.2%
N=c1n(Cc2ccc(Cl)cc2)c2ccccc2n1CC(O)c1ccco1 (configuration not stated) 8.27%
CCOC(=O)C1C(=O)OC2(CCCC2)C1C(=O)OCC (configuration not stated) -2.05%

inhibition, active:
COc1ccc(-n2c(C)cc(C(=O)CSc3nnc(-c4cccs4)o3)c2C)cc1 83.3%
COc1ccc(CC(=O)NCC(=O)N/N=C/c2cc(Br)ccc2OC)cc1 99.2%
Oc1ccc(N=Cc2c(O)ccc3ccccc23)cc1 62.9%
CC(=O)N1CC[n+]2c(-c3ccc([N+](=O)[O-])cc3)csc21 60.6%
O=c1[nH]c2ccccc2n2c(-c3ccccc3)nnc12 102%
N#Cc1ccccc1-n1c(N)c(C(=O)N2CCCC2)sc1=S 60%
O=C1OC(Oc2ccc(Br)cc2)(c2ccccc2)c2ccccc21 (configuration not stated) 69.2%
CCSc1nnc(NC(=O)c2ccc(C)cc2)s1 92.9%
CCN(CC)c1ccc2oc(=O)c(C)nc2c1 94.1%
Cc1cc(Nc2ccc(Cl)cc2)nc(N2CCOCC2)n1 74.6%
Oc1c(CN2CCOCC2)ccc(CN2CCOCC2)c1O 91.2%
COc1ccc(OCc2nnc3n2N=C(c2ccccc2)C(CC(=O)O)S3)cc1 (configuration not stated) 88.1%
CCN1CCCC1CNC(=O)c1ccc2c(c1)NC(=O)/C(=C\c1ccccc1F)S2 (configuration not stated) 127%
O=C(CN1CCN(c2ccc(O)cc2)CC1)Nc1cc(S(=O)(=O)N2CCOCC2)ccc1Cl 73.8%
COc1cccc(C(=O)Nc2nnc(S(=O)(=O)N3CCOCC3)s2)c1 97.7%
Cc1ccc(-c2nc3ccc(Cl)cn3c2Cc2ccccc2)cc1 87.1%
Cc1cc(N)n2nc(-c3ccc(C(C)(C)C)cc3)cc2n1 84.5%
O=C(Nc1ccc(F)cc1)c1cc2c(s1)CCCC2 75.7%
COc1cccc(C(=O)Nc2nnc(S(=O)(=O)N(C)c3ccccc3)s2)c1 96.6%
